In the library only some 19% were active in any assay of this set; here they are far more common.
IL1B secr inh – inhibitors of inflammasome signaling (IL-1 beta secretion). THP-1 LPS/ATP IL-1B secretion, AlphaLISA, 16 h; hits give low values. activity change, % at 57.5 µM. 360,000 tested, 4.7% active. AID 743279; in the data active = activity change below about -50%; inconclusive = mostly about -30% to -49%
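THP-1 cells pretreated 1 hr with compounds (up to 57.5 uM final), then stimulated with LPS (250 ng/mL final) plus ATP (1.25 mM final); secreted IL-1B measured by AlphaLISA after 16 hr, decreased signal indicating inhibition.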
TDP1 inh – inhibitors of human tyrosyl-DNA phosphodiesterase TDP1; recombinant TDP1, AlphaScreen DNA substrate cleavage; Potency, µM (titrated, usually from 130 µM), without a hit: top-dose activity change, negative = inhibition, hits mostly inhibitors; 350,000 tested, 0.28% active; AID 485290; also: potency is read from the fitted curve at half-maximal effect; nearly all actives have a fitted effect of over 40% in size
Target sequence (Q9NUW8 whole entry, looked up): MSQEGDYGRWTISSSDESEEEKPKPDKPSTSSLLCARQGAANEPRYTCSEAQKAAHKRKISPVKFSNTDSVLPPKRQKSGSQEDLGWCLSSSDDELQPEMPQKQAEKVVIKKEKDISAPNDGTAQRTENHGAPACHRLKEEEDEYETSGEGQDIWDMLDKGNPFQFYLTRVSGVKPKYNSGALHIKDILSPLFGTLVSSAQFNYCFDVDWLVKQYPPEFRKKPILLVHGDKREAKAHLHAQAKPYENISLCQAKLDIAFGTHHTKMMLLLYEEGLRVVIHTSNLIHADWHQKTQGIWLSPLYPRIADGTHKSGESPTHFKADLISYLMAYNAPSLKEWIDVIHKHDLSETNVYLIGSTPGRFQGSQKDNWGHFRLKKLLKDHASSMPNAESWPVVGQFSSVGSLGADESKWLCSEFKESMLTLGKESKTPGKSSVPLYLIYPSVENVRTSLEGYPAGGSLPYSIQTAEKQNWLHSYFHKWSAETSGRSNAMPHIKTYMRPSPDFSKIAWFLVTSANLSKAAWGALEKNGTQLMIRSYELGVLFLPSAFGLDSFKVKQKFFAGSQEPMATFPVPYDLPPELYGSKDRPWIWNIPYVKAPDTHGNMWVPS
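AlphaScreen read-out: signal falls as enzyme removes the 3' tyrosine-FITC from a 5'-biotinylated DNA oligo (15 nM, 5 min, RT). Enzyme was E. coli-made recombinant Tdp1 at 1 nM, exposed to compound for 15 min beforehand; beads 10 ug/ml, 10 min.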
TDP1 cell CPT – DT40-hTDP1 cell growth loss with CPT. Potency, µM (top dose mostly 46.2 µM), for the others: at the top dose activity change, negative = growth inhibition, most hits filed as inhibitors. 420,000 tested, 12% active. chicken DT40 Tdp1-/-;hTDP1 cells + 20 nM CPT, ATP luminescence, 48 h; also: potency is read from the fitted curve at half-maximal effect; nearly all actives have a fitted effect of over 55% in size
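Chicken DT40 Tdp1-/- cells stably complemented with human TDP1 were seeded at 400 cells/well in medium containing 20 nM camptothecin, exposed to pin-transferred compounds, and grown at 37 °C for at least 48 hr. Viability was read as ATP luminescence.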
DT40 TDP1 no CPT – qHTS for Inhibitors of human tyrosyl-DNA phosphodiesterase 1 (TDP1): qHTS in cells in absence of CPT. AID 686978, 2013. DT40 Tdp1-/- hTDP1 cells, no CPT, ATP luminescence, 48 h. 420,000 tested, 15% active. Potency, µM (titrated, usually from 46.2 µM), for inactives: at the top dose activity change, negative = growth inhibition, actives largely listed as inhibitors; also: potency is read from the fitted curve at half-maximal effect; nearly all actives have a fitted effect of over 55% in size
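Seeded 400 DT40-hTDP1 cells/well (vehicle DMSO, no 20 nM CPT); pinned compounds; ≥48 hr at 37 °C; CellTiter-Glo luminescence as viability measure.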
Giardia killer – Giardia lamblia killing | Giardia lamblia trophozoite viability | 340,000 tested, 0.15% active | activity change, % at 7.66 µM, hits read low; in the data active = activity change below about -80%; inconclusive = between about -30% and that limit;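 also: parasites exposed to compound for two days anaerobically before the ATP read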
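Viability, read as ATP luminescence: trophozoites at 100 cells/well, compound added, 48 hrs anaerobic at 37 deg C, then 15-30 min room-temperature development before reading.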
ELG1 DNA repair – blocks ELG1-dependent DNA repair in HEK293T cells; HEK293T ELG1-luciferase reporter, luminescence, 16 h; DNA damage induced by 5-fluorouridine; Potency, µM (doses to about 46.1 µM), without a hit: top-dose activity change, negative = inhibition, actives largely listed as inhibitors; 330,000 tested, 2.3% active; AID 504467; also: potency is read from the fitted curve at half-maximal effect; nearly all actives have a fitted effect of over 55% in size
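Cells (2,000 per well) received 5-fluorouridine plus test compound or DMSO and were incubated 16 hr at 37 °C, 5% CO2. Luciferase activity was read by luminescence 30 min after ONE-Glo addition; signal suppression marked inhibition of damage-induced ELG1 function.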
The depositor's hits bear a star; ? = inconclusive; . = no result shown; [ ] = dose if it differs, or a comment. Unless noted, calls follow the shape of the dose curve; as a rule, active = well fitted curve in the direction sought with a large enough effect; inconclusive = small, poorly fitted or top-dose-only effect, or another doubt; inactive = no such curve, though single readings can be large; an effect the other way counts as inactive or inconclusive. % is scaled to controls: 0 for no effect and ±100 for the full control effect.

SMILES	IL1B secr inh	TDP1 inh	TDP1 cell CPT	DT40 TDP1 no CPT	Giardia killer	ELG1 DNA repair
CCCNc1ncnc2c1c(-c1ccccc1)cn2-c1ccccc1	.	5%	15µM*	23µM*	.	.
CCOC(=O)c1ccc(NC(=O)c2nc(SCc3ccccc3F)ncc2Cl)cc1	.	0%	?	?	.	.
COc1cc2nc(N3CCCN(C)CC3)nc(N(C)C)c2cc1OC	.	.	?	18µM*	.	.
O=c1cnc2ccccc2n1Cc1ccccc1C(F)(F)F	-14	50µM*	?	-28%	-3	14%
COc1cc(CNc2ccc(CNc3ncn[nH]3)cc2)ccc1OCC(=O)NC(C)(C)C	-3	8%	?	16µM*	-8	?
c1nc(NCCc2cnc[nH]2)c2ccc(-c3ccc4c(c3)OCO4)cc2n1	.	7%	.	.	.	.
O=C(Nc1ccccc1)Nc1cccc(NC(=O)Nc2ccccc2)c1F	20	.	4%	-2%	-5	?
COc1ccccc1Nc1cc(C(=O)NCc2cccs2)c2ccccc2n1	.	0%	26µM*	?	.	.
Cc1ccc(S(=O)Cc2ccc(C(=O)N3CCN(C(=O)c4ccco4)CC3)o2)cc1 (stereo not given)	-27	2%	-4%	18%	24	4%
COc1ccc(NC(=O)C(=O)NCCc2csc3nc(-c4ccccc4C)nn23)cc1	.	4%	?	?	.	.
O=C(Nc1ccccc1Cl)c1ccc([N+](=O)[O-])o1	-97*	4%	?	29µM*	-83*	?
COc1ccc(N2CCN(C(=O)CCn3c(=O)c4cccn4c4cccnc43)CC2)cc1	.	3%	-15%	-21%	.	.
NS(=O)(=O)c1cccc(NC(=O)COC(=O)CCCc2c[nH]c3ccccc23)c1	18	8%	-1%	2%	16	-8%
COc1ccc(-n2nc(C(=O)NCC(=O)N3CC(C)CC(C)C3)c3ccccc3c2=O)cc1 (stereo not given)	-7	-5%	-23%	?	-3	13µM*
COc1ccc(CCNc2ncnc3c2c(-c2ccccc2)cn3-c2ccc(F)cc2)cc1OC	.	5%	15µM*	15µM*	.	.
O=C(CN1C(=O)C(=O)N(CCC2=CCCCC2)C1=O)c1c[nH]c2ccccc12	-59*	4%	-13%	?	4	2%
CCCCn1c(NCc2ccccc2O)nc2ccccc21	?	8%	?	?	3	0%
Cc1cccc(COC[C@H](Cc2ccccc2)N2CCN(C(=O)c3cccc(Cl)c3)CCC2=O)c1	-8	3%	?	?	.	.
CC1CN(S(=O)(=O)c2cccc(C(=O)OCC(=O)N3CCCCCC3)c2)CC(C)O1 (stereo not given)	-13	0%	0%	-21%	3	-13%
O=C1NC[C@H](c2ccccc2)OC(=O)[C@@H](Cc2ccc(F)cc2)CC/C=C/C[C@@H]1CC(=O)N(CCO)Cc1ccccc1	-22	1%	?	23µM*	-2	23µM*
C#CCN1C=CC(=O)[C@@H](OC(=O)Nc2ccc(Cl)cc2)[C@H]1c1ccccc1Br	-10	.	21µM*	23µM*	-9	.
COc1ccc(NC(=O)c2cc3nc(-c4ccc(C)c(C)c4)cc(C(F)(F)F)n3n2)cc1	.	-2%	-21%	?	.	.
COc1ccccc1NC(=O)Cc1nnc(SCC(=O)NC2CCCC2)n1C	20	.	-2%	3%	-10	13%
Cc1cccc(OCCNc2nc3c(c(=O)n(C)c(=O)n3C)n2C)c1	-1	4%	16µM*	16µM*	-16	2%
COc1ccc2c(c1)C(=O)[C@H](OC(=O)Nc1ccc(C)c(Br)c1)[C@@H](c1ccc(OC)c(Br)c1)O2	.	2%	.	.	.	.
SMILES	IL1B secr inh	TDP1 inh	TDP1 cell CPT	DT40 TDP1 no CPT	Giardia killer	ELG1 DNA repair
COc1cc2[nH]c(=O)c(C(=O)NCc3ccc(F)cc3)c(O)c2cc1OC	-4	.	?	?	35	0%
Cc1cccc(CCn2c(=O)c3ccccc3n(CC(=O)Nc3ccccc3F)c2=O)c1	.	5%	?	?	.	.
Cc1ccc(-c2nc3c4ccccc4ccn3c2Cc2ccccc2)cc1	59	.	?	?	.	.
COc1ccc(S(=O)(=O)N(CC(=O)Nc2ccc(C)cc2)c2ccc(C)cc2)cc1OC	.	2%	.	.	.	.
COc1ccc(-c2cn(CCO)c(CCN)n2)cc1	15	1%	-25%	-23%	-11	1%
N#C[C@@H]1C[C@@H]2C[C@@H]2N1C(=O)[C@@H](N)C12CC3CC(CC(O)(C3)C1)C2	.	.	-24%	-15%	.	.
COc1cc2c(cc1OC)CN(C(=O)CCCN1C(=O)c3ccccc3C1=O)CC2	45	7%	-11%	-17%	-11	-21%
CC1=C(C)/C(=N/OC(=O)c2cccc([N+](=O)[O-])c2)C=CC1=O	-4	5%	21µM*	21µM*	-2	?
c1ccc(CCSc2ncnc3nc[nH]c23)cc1	42	5%	16µM*	8.2µM*	3	14%
CCOc1cc(C=NN=C2c3ccccc3-c3ccccc32)ccc1O	-17	.	?	18µM*	-7	.
O=[N+]([O-])/C(C(Cl)=C(Cl)Cl)=C(\Sc1ccccc1)N1CCCCC1	-16	6%	18µM*	23µM*	8	4%
CCOC(=O)c1c(C)[nH]c(C)c1S(=O)(=O)N(C)CC(=O)N1CCN(c2ccccc2OC)CC1	.	0%	18µM*	?	.	.
CCn1c(=O)c2cc(C(=O)N3CCOCC3)sc2c2ccccc21	-20	0%	-21%	?	-13	-16%
Cc1ccc(S(=O)(=O)N2CCc3cc(C(=O)Nc4ccc(C)c(C)c4)ccc32)cc1	.	5%	-21%	-23%	.	.
Cc1cc(C(=O)NC2CCCc3c2cnn3-c2cccc(C)c2C)no1 (stereo not given)	-3	2%[56.1 µM]	21µM*	16µM*	25	?
CC(C)=CCC/C(C)=C/C=C/C1=CC2(C)CC1(C)C(/C=C(\C)CCC=C(C)C)CC2=O (stereo not given)	.	6%[21 µM]	.	.	.	.
CC(C)(C)CC(C)(C)c1cc(Cc2cc(C(C)(C)CC(C)(C)C)cc(-n3nc4ccccc4n3)c2O)c(O)c(-n2nc3ccccc3n2)c1	.	.	6%	-2%	.	.
Brc1ccc(-c2nc3ccccn3c2Nc2ccc3c(c2)OCCO3)o1	.	7%	26µM*	?	.	.
CCOC(=O)c1c(C)n(-c2ccccc2)c2ccc(OC(=O)c3ccccc3NC(=O)C(C)C)cc12	.	2%[12.3 µM]	?	18µM*	.	.
Cc1ccccc1C(=O)Nc1ccc(S(=O)(=O)N2CCC(c3nc4ccccc4s3)CC2)cc1	.	6%	13µM*	21µM*	.	.
N#Cc1ccc(-c2ccc(OCC(=O)NN=Cc3ccncc3)cc2)cc1	36	-10%	?	?	0	?
Cc1[nH]n(C(N)=S)c(=O)c1N=Nc1ccc(S(=O)(=O)N2CCCCCC2)cc1	0	12%	?	21µM*	0	0%
COc1ccc(C(=O)N2CCCC(Nc3ccc(C(C)C)cc3)C2)c(OC)n1 (stereo not given)	13	8%	?	23µM*	5	-11%

Source: PubChem BioAssay
